# Measured values as given in PubChem BioAssay (NCI).
# About 83,000 compounds went through this panel and 20% of them were active in at least one assay; those are over-represented in the sample as a whole.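 In brief: 96-well plates, 48 h treatment, single concentration, percent growth endpoint.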 Unmarked numbers belong to inactive results. The source made the active and inactive calls. The calls were made as follows: active = growth percent below 10; inactive = the rest.
# Assays:
# Experiment in all cases: NCI-60 one-dose screen, 48 h (100 = growth as untreated, 0 = no growth, -100 = all killed)
# Settings in all cases: 10 µM unless noted
# NCI-H23 lung = system: NCI-H23 lung
# NCI-H226 lung = system: NCI-H226 lung
# NCI-H322M lung = system: NCI-H322M lung
# NCI-H460 lung = system: NCI-H460 lung
# HOP-92 NSCLC = system: HOP-92 NSCLC
# NCI-H522 lung = system: NCI-H522 lung
# A549/ATCC NSCLC = system: A549/ATCC NSCLC
# 786-0 renal = system: 786-0 renal
# COLO 205 colon = system: COLO 205 colon
# DU-145 prostate = system: DU-145 prostate
# K-562 leukemia = system: K-562 leukemia
# MALME-3M melanoma = system: MALME-3M melanoma
# MDA-MB-231 breast = system: MDA-MB-231 breast
# RXF 393 renal = system: RXF 393 renal
# SF-268 CNS = system: SF-268 CNS
# SF-295 CNS = system: SF-295 CNS
# SF-539 CNS = system: SF-539 CNS
# UACC-257 melanoma = system: UACC-257 melanoma
# M14 melanoma = system: M14 melanoma
Structure (SMILES),growth (NCI-H23 lung),growth (NCI-H226 lung),growth (NCI-H322M lung) [%],growth (NCI-H460 lung),growth (HOP-92 NSCLC),growth (NCI-H522 lung),growth (A549/ATCC NSCLC),growth (786-0 renal),growth (COLO 205 colon),growth (DU-145 prostate),growth (K-562 leukemia),growth (MALME-3M melanoma),growth (MDA-MB-231 breast),growth (RXF 393 renal),growth (SF-268 CNS),growth (SF-295 CNS),growth (SF-539 CNS),growth (UACC-257 melanoma),growth (M14 melanoma)
CCCCCCCCCc1ccc(OC(C)=O)cc1,105%,99.7%,96.8,103%,98.2%,99.4%,98.9%,101%,113%,103%,101%,103%,110%,111%,101%,96.6%,92.8%,110%,99.5%
CCN(CC)c1ccc2nc3ccc(N=Nc4ccc(N(C)C)cc4)cc3[n+](-c3ccccc3)c2c1,-64.9% (active),-36.9% (active),25.2,-66.4% (active),-14.6% (active),-44.9% (active),3.32% (active),-56.8% (active),-89.9% (active),-98% (active),-4.96% (active),-54.1% (active),-46.4% (active),-87.8% (active),9.77% (active),-82.2% (active),-69.2% (active),-52.5% (active),-75% (active)
Cc1ccc[n+](CCC(N)=O)c1,95.3%,99.6%,103,91.4%,91.5%,90.2%,93.7%,94.4%,107%,103%,,79.3%,92.3%,106%,97.6%,93.5%,87.3%,103%,109%
CC(=O)C1C(=O)C(=O)N(c2ccc(Cl)c(Cl)c2)C1=O (stereo not drawn),90.3%,106%,108,109%,116%,103%,113%,102%,103%,,108%,92.4%,101%,110%,99.8%,96.7%,99.5%,109%,93.7%
NC(CO)(CO)c1ccccc1,99.1%,96.6%,101,99.1%,88.1%,95.3%,100%,106%,,101%,111%,105%,111%,101%,97.6%,104%,104%,96.5%,94.9%
Nc1c(Br)cc(O)c2c1C(=O)c1ccccc1C2=O,32.8%,108%,98.7,102%,70.9%,54%,96.1%,106%,135%,91.6%,66.3%,89.5%,77.5%,80.5%,60.3%,114%,,89.1%,100%
O=C(Nc1ccccc1)c1ccco1,96.2%,99.1%,101,108%,98.8%,100%,97.9%,92.8%,115%,112%,93.7%,92.9%,112%,123%,117%,103%,102%,107%,97%
CCCC(=O)CC(=O)c1ccccc1,96%,91.7%,95.1,106%,95.6%,78.1%,97.9%,103%,113%,106%,112%,107%,111%,93.6%,97.3%,97%,104%,80.9%,100%
N#CC1(O)CCCCC1,114%,100%,97.8,107%,96.5%,88.6%,92.1%,105%,109%,103%,102%,104%,118%,110%,98.5%,103%,105%,90.2%,95.7%
COc1cccc(C(=O)O)c1OC,109%,89.8%,95.6,101%,,87.2%,98.1%,96%,101%,111%,107%,103%,99.2%,115%,105%,87.5%,96.4%,97.6%,103%
CC1CC2C3CCC4=CC(=O)CCC4(C)C3CCC2(C)C1(O)C(=O)CO (stereo not drawn),115%,103%,109,117%,100%,92.2%,88.6%,112%,117%,130%,98.4%,,108%,122%,121%,124%,107%,114%,111%
CS(=O)CC(=N\O)/C(CS(C)=O)=N\O (stereo not drawn),106%,110%,98,111%,105%,96%,97.4%,99.2%,106%,102%,106%,97.5%,101%,114%,98.5%,101%,101%,96.3%,96.3%
CC(=O)c1cccc(O)c1,96.6%,103%,106,105%,103%,88.9%,98.9%,96%,110%,105%,103%,,104%,112%,97.1%,101%,98%,99.3%,99.6%
COC1OC(CO)C(OC)C(O)C1O (stereo not drawn),105%,102%,99.9,97.4%,111%,113%,103%,101%,113%,105%,102%,111%,111%,99.4%,95.7%,96.7%,99%,106%,103%
CC(C)C(=O)OCCOc1ccc(C(C)(C)C)cc1,103%,99.4%,101,102%,97.7%,84.8%,88.4%,101%,108%,104%,103%,97.3%,90.5%,109%,96.1%,99.3%,99.5%,87.7%,107%
Nc1cc(N)ncn1,95.1%,93.9%,103,107%,96%,104%,103%,104%,,110%,91.3%,106%,96.1%,,102%,104%,99.2%,112%,97.2%
CC1(C)CCC(C)(C)NC(=S)N1,100%,-99.8% (active),109,115%,107%,94.8%,108%,105%,103%,107%,103%,97.3%,111%,112%,105%,102%,105%,113%,98.9%
COc1cc(C(=O)N2CCN(c3ccccc3)CC2)c2ccccc2n1,21.2%,37.3%,44.3,8.4% (active),62.3%,-7.75% (active),25.3%,26%,-44.9% (active),1.57% (active),16.5%,54.6%,5.71% (active),-39.8% (active),42.9%,7.61% (active),-4.8% (active),51.1%,0.444% (active)
